# Screens: PubChem BioAssay, National Center for Advancing Translational Sciences (NCATS)
# The full list was thinned out, with hits kept by preference.
# Pf Dd2 growth – Plasmodium falciparum Dd2 growth inhibition | 120,000 tested, 4.3% active | Potency, µM (series often up to 28.9 µM), without a hit: at the highest dose activity, negative = inhibition, most hits filed as inhibitors | P. falciparum Dd2 growth, SYBR Green, 72 h; active = well fitted inhibition curve with a large enough effect;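 also: plate controls were DMSO vehicle for no effect and reference drug for full effect; nearly all actives have a fitted effect of over 65% in size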
#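 Readout: SYBR Green fluorescence, 485 nm excitation, 535 nm emission, after ~16 h lysis at 37C. Before that, Dd2-infected red cells (2.5% hematocrit) grew 72 h with compound, 29 uM top final concentration.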
# Numbers without * were called inactive; i = inactive; [ ] = dose if it differs, or a comment. Potency is read from the fitted curve at half-maximal effect.
SMILES,Pf Dd2 growth
COCCc1nncn1C1CCN(C(=O)c2ccccc2C(F)(F)F)CC1,i
COc1cc2nc(Nc3cccc(C)c3)nc(N)c2cc1OC,2.5µM*
COc1ccc(-c2cc(-c3c(C)noc3C)c3cncn3c2)cc1,5µM*
Cc1ccccc1Cn1c2ccccc2c2cnn(CC(=O)NCc3cccc(Cl)c3)c(=O)c21,-5%
O=C(Cc1ccc(Cl)cc1)N1C[C@@H](CO)[C@H](c2ccccn2)C1,20%
O=C1CCN(C(=O)C2CCN(C(=O)Cc3cccc(F)c3)CC2)CCCCCCN1,-13%
O=C(NCc1nnc2c(-c3nc(C4CC4)no3)cccn12)c1cc(F)ccc1F,-23%
COc1ccc(C(=O)N2CCC3(CC2)NC(=O)N(Cc2ccc(C)cc2)C3=O)cc1,i
O=C1CCN(C2CCC2)CCCC(c2nc(-c3cccnc3)no2)CCN1 (centres undefined),-6%
Cc1c(Cl)cccc1NC(=O)Cn1ccn2nc3c(c2c1=O)CCCC3,-9%
Cc1ccc(C(=O)N2CCC(c3nn(Cc4ccccc4)c(=O)[nH]3)CC2)cc1,-8%
O=C(CCNc1c(-c2cccc(F)c2)nc2cnccn12)NCc1ccccc1,i
Cn1ccc(NC(=O)[C@@H]2C[C@@H](c3ccc(F)cc3)N([S+](=O)([O-])c3ccccc3)C2)n1,-22%[44.1 µM]
CC(C)CCN1CCC(O)(c2csc(CN3CCc4ccccc4C3)n2)CC1,13µM*
COc1ccc(Cl)cc1NC(=O)c1c(NCc2cccnc2)sc2c1CCC(C)C2 (centres undefined),8.9µM*
O=C(Nc1ccc([C@H]2OCC(=O)N(Cc3cccnc3)[C@@H]2CO)cc1)C1CCC1,i
COc1ccccc1C1CCCN1C(=O)c1oc2ccc(C)cc2c1C (centres undefined),-23%
CC(C)CCN(C)Cc1ccc(-c2ccccc2)cc1,8.9µM*
CN1CC2(CCN(C(=O)C3CCCC3)CC2)CC1C(=O)N1CCOCC1 (centres undefined),-12%
CCCN1CCC2(CCN(C(=O)Nc3ccc(Cl)cc3)CC2)Oc2ccccc21,-14%
O=C(NCc1cccc(Cl)c1)c1noc(-c2ccc(F)cc2)n1,-12%
COc1ccc(Cc2c(C)nn(-c3nc(C)c(C(=O)Nc4ccc(C)cc4C)s3)c2C)cc1,-13%
NCCO[C@H]1C[C@@H](O)C12CCN(Cc1c(Cl)cccc1Cl)CC2,-14%
Cc1nc2ccccc2n1Cc1cc(C(=O)N(C)CCOc2ccccc2)n[nH]1,-16%
COc1cc(CN2CCC([C@@H]3CNC[C@H]3CO)CC2)cc(OC)c1,19%
SMILES,Pf Dd2 growth
O=C1NC(=NC2CCCC2)C2(CCCN([S+](=O)([O-])c3ccccc3)C2)N1c1cc(F)cc(F)c1 (centres undefined),-20%
Fc1cccc(-c2cnc(Nc3ccc(N4CCOCC4)cc3)c3c2CCO3)c1,i
Cc1ccc2nc(-c3cccc(Cl)c3)c(Nc3ccc4c(c3)OCO4)n2c1,-7%
COc1ncccc1-c1cc2c(ccn2CC2CCN(C)CC2)c(N2CCOCC2)n1,8.9µM*
COc1ccc(CN2CCOc3nc(-c4cccc(C#N)c4)ncc3C2=O)cc1,i
CC1=C[C@@H](CNC(=O)C2CCC2)[C@H](C(C)C)C[C@H]1Cc1nc2ccc(F)cc2[nH]1,11µM*
CCc1nnc([C@@H]2CC(F)(F)CN2C(=O)c2noc(C)c2COC)o1,44%
O=C1OCCN1C1CCN(Cc2ccc(C(F)(F)F)cc2)CC1,1%
CCCCNC(=O)c1ccc2c(c1)N(S(=O)(=O)c1ccccc1F)CC2,-16%
CCn1cc(S(=O)(=O)N2CC(Oc3ccc(-c4nc(C)no4)cc3)C2)cn1,i[5.79 µM]
O=C(N[C@@H]1CCC[C@@H]1C(=O)N1CCCCC1)c1ccncc1,21%
COc1cccc(CNC(=O)[C@@H]2C[C@@H](O)CN2C2CCN(C(=O)c3cccs3)CC2)c1,8.9µM*
Cn1cc(C(=O)N2CCN(c3cccc(Cl)c3)CC2)c(=O)c2cc(S(=O)(=O)N3CCCC3)ccc21,11%
COCCNC(=O)c1ccc2c(c1)N(C)C(CC(=O)N(C)C(C)C)CO2 (centres undefined),-6%
O=C(CCn1ccn2nc3c(c2c1=O)CCCC3)NCc1ccccc1Cl,-6%
Cn1cc(CN2CCC(C3CCN(S(C)(=O)=O)CC3)C2)c2ccccc21 (centres undefined),3.5µM*
FC(F)(F)c1ccc(-c2noc([C@@H]3Cc4nc[nH]c4CN3Cc3cc4ccccc4o3)n2)cc1,8.9µM*
COc1nc2c(cc1CNC(=O)CN1CCOCC1)C(=O)N(C1CCCC1)C2,-7%
O=C(N1CCC(C(=O)N2CCc3ccccc32)CC1)N1CC2CC(C1)[C@H]1CCCC(=O)N1C2 (some centres undefined),i
CS(=O)(=O)N1CCCC1c1noc(CCC(=O)NCC2CC2)n1 (centres undefined),-7%
